Screening data from PubChem BioAssay.
An excerpt weighted towards active compounds, which were near 2.3% of everything screened.
M1 PAM = potentiates human M1 receptor response to acetylcholine. CHO-K1 hM1, Fluo-8 calcium fluorescence, ACh EC20; 0% = ACh EC20, 100% = maximal ACh. activation, % at 3 µM. 360,000 compounds, 0.088% hits; in the data active means activation above about 19%, passing the limit was not always enough
Target sequence (P11229 whole entry, looked up): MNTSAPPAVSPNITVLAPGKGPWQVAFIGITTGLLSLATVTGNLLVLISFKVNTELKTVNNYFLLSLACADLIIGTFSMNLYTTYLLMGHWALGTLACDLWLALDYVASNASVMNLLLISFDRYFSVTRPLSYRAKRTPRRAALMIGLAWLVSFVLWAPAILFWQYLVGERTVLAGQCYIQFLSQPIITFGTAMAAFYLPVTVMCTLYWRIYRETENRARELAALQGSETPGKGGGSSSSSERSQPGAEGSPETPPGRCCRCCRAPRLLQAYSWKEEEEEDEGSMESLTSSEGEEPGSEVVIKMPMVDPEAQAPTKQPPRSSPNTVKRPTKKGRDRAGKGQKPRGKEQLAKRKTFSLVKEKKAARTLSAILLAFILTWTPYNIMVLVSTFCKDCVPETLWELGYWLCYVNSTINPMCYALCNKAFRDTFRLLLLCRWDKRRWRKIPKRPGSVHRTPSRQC
M1 antag = human CHRM1 antagonism. CHO-K1 hM1, Fluo-8 calcium fluorescence, ACh EC80 antagonist. P11229. 360,000 compounds, 1.3% hits. inhibition, % at 3 µM;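 active means percent inhibition above its own plate's cutoff, namely the mean of that plate's compound wells plus 3 SD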;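 further: peak over basal fluorescence ratio during 140 s after agonist addition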
CHO-K1 Ca antag = nonselective inhibitor or artifact in parental CHO-K1 cells; AID 602250; 360,000 compounds, 0.6% hits; ATP-induced calcium, Fluo-8 fluorescence; inhibition, % at 3 µM;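 active means inhibition above a per-plate cutoff, the plate's mean sample inhibition plus 3 SD, cut at about 24% in these data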
M1 ag = human M1 muscarinic receptor agonism; P11229; CHO-K1 hM1, Fluo-8 calcium fluorescence, agonist mode; 0% DMSO, 100% acetylcholine EC100; activation, % at 3 µM; 360,000 compounds, 0.33% hits; AID 588814;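 active means activation above the run's mean compound activation plus 3 SD, cut at about 16% in these data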;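 further: peak over basal fluorescence ratio within a 140 s kinetic read after compound addition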
CHO-K1 Ca ag = counter-screen for M1 agonists: effect in parental CHO-K1 cells; Fluo-8 calcium fluorescence; scaled to maximal ATP response, vehicle zero; activation, % at 3 µM; 360,000 compounds, 0.48% hits; in the data active means activation above about 15%;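 further: untransfected CHO-K1 host cells lacking M1 receptor as counterscreen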
M1 PAM parental = M1 PAM counterscreen hit in parental CHO-K1 cells | activation, % at 3 µM | AID 602247 | 360,000 compounds, 0.02% hits | ATP EC20, Fluo-8 calcium fluorescence; 0% at ATP EC20, 100% at ATP max;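 active means activation above the run cutoff, the mean activation of all test compounds plus 3 SD, cut at about 40% in these data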;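 further: peak over basal fluorescence ratio in a 140 s read after ATP addition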
A number is an active result.

O=C(CNC(=O)c1ccccc1F)NCc1ccncc1 was read as M1 PAM inactive, M1 antag inactive, CHO-K1 Ca antag inactive, M1 ag inactive, CHO-K1 Ca ag inactive and M1 PAM parental inactive.
For CCCCNc1c(-c2ccc(OC)c(SC3CCCCC3)c2)nc2cc(C)ccn12 the results were M1 PAM inactive, M1 antag inactive, CHO-K1 Ca antag inactive, M1 ag inactive, CHO-K1 Ca ag inactive and M1 PAM parental inactive.
For CNCCC=C1c2ccccc2C=Cc2ccccc21 the results were M1 PAM inactive, M1 antag 98, CHO-K1 Ca antag inactive, M1 ag inactive, CHO-K1 Ca ag inactive and M1 PAM parental inactive.
`COc1ccc(NC(=O)C(C)Oc2ccc(/C(C)=N\O)cc2)cc1` (stereo not given) gave M1 PAM inactive, M1 antag inactive, CHO-K1 Ca antag inactive, M1 ag 17, CHO-K1 Ca ag inactive and M1 PAM parental inactive.
For Cc1ccc(C(C)C)c(OCCCCCN2CCOCC2)c1 the results were M1 PAM inactive, M1 antag 69, CHO-K1 Ca antag inactive, M1 ag inactive, CHO-K1 Ca ag inactive and M1 PAM parental inactive.
O=C(CCCN1CCC(c2ccccc2)C1)c1ccc2c(c1)OCCO2 (stereo not given) was read as M1 PAM inactive, M1 antag 35, CHO-K1 Ca antag inactive, M1 ag inactive, CHO-K1 Ca ag inactive and M1 PAM parental inactive.
`Cc1ccc(F)c(S(=O)(=O)NC(=O)C2(C)CCN2C(=O)CCc2ccccc2)c1` (stereo not given) gave M1 PAM inactive, M1 antag inactive, CHO-K1 Ca antag inactive, M1 ag inactive, CHO-K1 Ca ag inactive and M1 PAM parental inactive.
Screening CC(Sc1ccccc1)C(=O)N1CCN(S(=O)(=O)c2cccc(Br)c2)CC1 (stereo not given) returned M1 PAM inactive, M1 antag inactive, CHO-K1 Ca antag inactive, M1 ag inactive, CHO-K1 Ca ag inactive and M1 PAM parental inactive.
Screening COc1ccccc1C(CNC(=O)c1cccc(S(=O)(=O)N2c3ccccc3CC2C)c1)N(C)C (stereo not given) returned M1 PAM inactive, M1 antag 99, CHO-K1 Ca antag inactive, M1 ag inactive, CHO-K1 Ca ag inactive and M1 PAM parental inactive.
COC(=O)c1ccc(NC(=O)c2cccc(NC(=O)c3ccccc3)c2)cc1 was read as M1 PAM inactive, M1 antag inactive, CHO-K1 Ca antag inactive, M1 ag inactive, CHO-K1 Ca ag inactive and M1 PAM parental inactive.
Screening CC(C)c1ccc(CN2CCC2(C)C(=O)Nc2ccc3c(c2)OCO3)cc1 (stereo not given) returned M1 PAM inactive, M1 antag inactive, CHO-K1 Ca antag inactive, M1 ag inactive, CHO-K1 Ca ag 17 and M1 PAM parental inactive.
C#CCOC(=O)Nc1ccc(=O)n(Cc2c(Cl)cccc2Cl)c1 was read as M1 PAM inactive, M1 antag inactive, CHO-K1 Ca antag inactive, M1 ag inactive, CHO-K1 Ca ag inactive and M1 PAM parental inactive.
For Cc1cc(C)n(CC(=O)N2c3ccccc3Sc3ccc(C(F)(F)F)cc32)n1 the results were M1 PAM inactive, M1 antag 62, CHO-K1 Ca antag inactive, M1 ag inactive, CHO-K1 Ca ag inactive and M1 PAM parental inactive.
`Cc1ccccc1NS(=O)(=O)c1ccc(C(=O)N(C)CC(=O)Nc2ccccc2Br)cc1` gave M1 PAM inactive, M1 antag inactive, CHO-K1 Ca antag inactive, M1 ag inactive, CHO-K1 Ca ag inactive and M1 PAM parental inactive.
CC(CN1CCCCC1)OC(=O)C(C)(c1ccccc1)c1ccccc1 (stereo not given) was read as M1 PAM inactive, M1 antag 89, CHO-K1 Ca antag inactive, M1 ag inactive, CHO-K1 Ca ag inactive and M1 PAM parental inactive.
For COC(=O)C1CCN(C(c2ccc(OC)c(OC)c2)c2sc3nc(C)nn3c2O)CC1 (stereo not given) the results were M1 PAM inactive, M1 antag 36.1, CHO-K1 Ca antag inactive, M1 ag inactive, CHO-K1 Ca ag inactive and M1 PAM parental inactive.
CCN(CC(=O)Nc1ccccc1C(F)(F)F)CC(=O)c1[nH]c(C)c(C(C)=O)c1C was read as M1 PAM inactive, M1 antag inactive, CHO-K1 Ca antag 29, M1 ag inactive, CHO-K1 Ca ag inactive and M1 PAM parental inactive.
For CC(C)(C)n1nc2c(c1NC(=O)Cc1ccc([N+](=O)[O-])cc1)CS(=O)(=O)C2 the results were M1 PAM inactive, M1 antag inactive, CHO-K1 Ca antag inactive, M1 ag inactive, CHO-K1 Ca ag inactive and M1 PAM parental inactive.
Screening CCN(CC)c1ccc(/C=C2\C(=O)c3ccc(C(=O)O)cc3C2=O)cc1 returned M1 PAM inactive, M1 antag 62, CHO-K1 Ca antag inactive, M1 ag 126, CHO-K1 Ca ag 38 and M1 PAM parental inactive.
CCN(CC)C(=O)Oc1ccc(Cl)c2cccnc12 was read as M1 PAM inactive, M1 antag inactive, CHO-K1 Ca antag inactive, M1 ag inactive, CHO-K1 Ca ag inactive and M1 PAM parental inactive.
For CCN1CCN(c2ccc(NC(=O)c3ccc(OC)c(S(=O)(=O)N4CCCC4)c3)cc2)CC1 the results were M1 PAM inactive, M1 antag inactive, CHO-K1 Ca antag inactive, M1 ag inactive, CHO-K1 Ca ag inactive and M1 PAM parental inactive.
`Cc1cccc(C)c1-n1nnnc1C1c2ccccc2C(=O)N1C1CC1` (stereo not given) gave CHO-K1 Ca antag inactive, CHO-K1 Ca ag inactive and M1 PAM parental inactive.
For Cc1ccc(S(=O)(=O)c2nnn3c2nc(NC2CCN(Cc4ccccc4)CC2)c2ccccc23)cc1C the results were M1 PAM inactive, M1 antag 75, CHO-K1 Ca antag inactive, M1 ag inactive, CHO-K1 Ca ag inactive and M1 PAM parental inactive.
Screening O=C(NCc1ccccc1Cl)C1CCCN(c2ncnc3c2nc2n3CCCCC2)C1 (stereo not given) returned M1 PAM inactive, M1 antag inactive, CHO-K1 Ca antag inactive, M1 ag inactive, CHO-K1 Ca ag inactive and M1 PAM parental inactive.
For COc1ccccc1CNC(=O)CSc1nnc2c(n1)[nH]c1ccc(F)cc12 the results were M1 PAM inactive, M1 antag inactive, CHO-K1 Ca antag inactive, M1 ag inactive, CHO-K1 Ca ag inactive and M1 PAM parental inactive.
Screening CCn1c(SCC(=O)Nc2ccc3[nH]c(=O)[nH]c3c2)nc2ccccc21 returned M1 PAM inactive, M1 antag 50, CHO-K1 Ca antag inactive, M1 ag inactive, CHO-K1 Ca ag inactive and M1 PAM parental inactive.
`CC(OC(=O)CCCN=C1NS(=O)(=O)c2ccccc21)C(=O)c1ccccc1` (stereo not given) gave M1 PAM inactive, M1 antag inactive, CHO-K1 Ca antag inactive, M1 ag 19, CHO-K1 Ca ag 16 and M1 PAM parental inactive.
